This note sets out measurements from PubChem BioAssay (NCATS).

Structures are written as SMILES. Results filed as inconclusive are left out. A number with no mark means an inactive call. Active and inactive are the calls of the source. The call rests on the fitted dose curve; in most records, active means well fitted inhibition curve with a large enough effect; inconclusive means small, poorly fitted or top-dose-only effect; inactive means no such curve, though single readings can be large or run the other way.

For the first experiment, the target named is Retinaldehyde dehydrogenase 3 (Homo sapiens) (UniProt P47895). Briefly: qHTS for Inhibitors of the Aldehyde Dehydrogenase Family (ALDH1A3) Primary screen (AID 2061315).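 Further: plate controls were DMSO vehicle for no effect and reference inhibitor for full effect.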 Particulars: ALDH inhibition qHTS; series mostly up to 56 µM; activity change, negative = inhibition: at the top concentration. On the technique in general: Quantitative high-throughput screening tests each substance at several concentrations.
With `COc1ccc(C2=Nn3c(nnc3-c3ccccc3OC)SC2)cc1OC1CCCC1`, the “activity change, negative = inhibition” value was 22%.
On to `Cc1ccc(CCN2C(=O)c3ccc(C(=O)O)cc3C2=O)cc1`, for which the “activity change, negative = inhibition” value is 3.24%.
Still for that read-out and setting: the same measure for `CC(=O)Nc1sc2c(c1-c1csc3ccccc13)CCNC2`: -4.96%.

A further experiment concerns the target Aldehyde dehydrogenase 1A1 (Homo sapiens) (UniProt P00352). Nature of the experiment: qHTS for Inhibitors of the Aldehyde Dehydrogenase Family (ALDH1A1) Confirmatory screens (AID 2061316). Further: nearly all actives have a fitted effect of over 65% in size. Further: potency means the concentration at half of the fitted maximal effect. On activity change, negative = inhibition: on the % scale 0 is the no-effect control and ±100 the full control effect. Particulars: ALDH inhibition qHTS; series mostly up to 47.3 µM; activity change, negative = inhibition: at the top concentration.
Consider `CCOC(=O)c1[nH]c2c(c1C)C(=S)CC(c1ccco1)C2` (configuration not stated), for which the Potency was 2.01 µM (active).
Same read-out and setting: to `CC(=O)N1CCN(c2ccc(NCc3ccco3)cc2)CC1` belongs 7.98 µM (active).
Still for that read-out and setting: to `CC(C)(C)c1ccc(S(=O)(=O)c2cnc(SCC(=O)Nc3ccc(F)c(Cl)c3)[nH]c2=O)cc1` belongs 0.634 µM (active); to `CN(C)c1ccc(-c2cc[nH]c(=O)c2N)cc1`, 4 µM (active).
On the same count and under the same terms, the same measure for `O=C1Nc2cc(Cl)ccc2/C1=C\c1cc(Cl)c(O)c(Cl)c1`: 22.5 µM (active); for `Cc1sc(NC(=O)Cc2ccc3c(c2)OCO3)nc1-c1ccc2c(c1)CCN2`: 3.18 µM (active).
Consider `Cc1cc(C)nc(NC(=S)N2CCN(c3ccc4cn(C)nc4c3)CC2)c1`, for which the Potency was 7.12 µM (active).
The same measure, in the same setting: to `COc1ccc(C(=O)N(Cc2ccco2)Cc2ccco2)c(O)c1` belongs 7.12 µM (active).
The same measure, in the same setting: to `O=C(O)CN1C(=O)/C(=C/c2ccc(-c3cccc(Cl)c3)o2)SC1=S` belongs 7.98 µM (active).
With `CC(=O)c1c(C)n(-c2cccc(C)c2)c2ccc(OC(=O)COc3ccccc3)cc12`, the “activity change, negative = inhibition” value is 7.76%.
As for `CCOC(=O)c1c(C)n(-c2ccc(OC)cc2)c2ccc(OC(=O)COc3ccccc3)cc12`, the “activity change, negative = inhibition” value is 5.97%.
On to `CN1CCN(c2ccc(NC(=O)CN(C)Cc3c(O)ccc4ccccc34)cc2)CC1`, for which the Potency was 5.04 µM (active).
As to `O=C(O)c1ccc2c(c1)C(=O)N(CCc1ccc(O)cc1)C2=O`, the compound was called inactive.
Take `COc1ccc(-n2c(C)c(C(C)=O)c3cc(OC(=O)c4ccc(C)cc4)ccc32)cc1`: the “activity change, negative = inhibition” value was 5.56%.
With `COc1ccc(C2Nc3ccccc3C(=O)N2Cc2ccco2)cc1COc1ccc(N)cc1` (configuration not stated), the Potency was 1.79 µM (active).
Same read-out and setting: to `CN(C)c1cccc(-c2cnc(N3CCC(c4ncc[nH]4)CC3)s2)c1` belongs 0.201 µM (active).
In the case of `Cc1ccc(C(=O)NCC(c2ccc3c(c2)OCO3)N2CCN(c3ccc(F)cc3)CC2)cc1` (configuration not stated), the “activity change, negative = inhibition” value was -20.7%.
On the same count and under the same terms, the same measure for `COc1ccc(Cl)cc1C(=O)NCc1nnc2cc(-c3nc(C)no3)ccn12`: -7.68%.
`CC(=O)N1CCN(c2ccc(NCc3ccc(Br)o3)cc2)CC1`: the Potency is 10.1 µM (active).
